# Data: PubChem BioAssay (EPA / NIEHS)
# Records with an inconclusive call do not appear. Some compounds were tested as several samples or in several runs, with calls that do not always agree. Activity calls are given as the source filed them. The calls were made as follows: active = hit-call score of the fitted dose curve at least 0.9, where 1 is the maximum; inconclusive = response in the unintended direction; inactive = score below 0.9.
# Biological target: human Thyroid hormone Receptor beta (TRb), THRB (gene 7068) (UniProt P10828)
# Sequence (P10828 whole entry, looked up): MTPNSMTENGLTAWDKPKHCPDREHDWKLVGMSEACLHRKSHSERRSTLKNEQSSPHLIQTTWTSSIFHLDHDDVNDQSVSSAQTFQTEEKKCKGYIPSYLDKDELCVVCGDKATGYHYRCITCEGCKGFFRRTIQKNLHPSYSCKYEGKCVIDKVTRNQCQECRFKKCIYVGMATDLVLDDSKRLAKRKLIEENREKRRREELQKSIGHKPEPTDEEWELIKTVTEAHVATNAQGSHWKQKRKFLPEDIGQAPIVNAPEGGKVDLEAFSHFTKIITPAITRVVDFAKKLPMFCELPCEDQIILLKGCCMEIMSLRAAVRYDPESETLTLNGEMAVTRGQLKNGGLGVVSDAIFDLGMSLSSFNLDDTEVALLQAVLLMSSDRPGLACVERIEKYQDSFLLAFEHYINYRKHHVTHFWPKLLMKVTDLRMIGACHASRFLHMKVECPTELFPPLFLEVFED
# Experiment: ATG_hTRb_XSP2: Attagene TRANS-FACTORIAL Multi-Species (XSP2) HepG2 Assay for human Thyroid hormone Receptor beta (TRb) (AID 2283840);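 also: actives raise reporter mRNA so potency reflects agonist-like gain of signal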
# Procedure: ATG_XSP2_multi-species_TRANS is a cell-based, multiplexed assay created by modifying the existing Attagene TRANS-FACTORIAL system to include a panel of nuclear receptors from some or all the following species: human (Homo sapiens), mouse (Mus musculus), frog (Xenopus laevis), zebrafish (Danio rerio), chicken (Gallus gallus), and turtle (Chrysemys picta). The ECOTOX-FACTORIAL format uses HepG2, a human liver cell line, with measurements taken at 24 hours after chemical dosing in a 24-well plate. Xsp2 included 3 nM 6-alpha-fluorotestosterone and 1.5 nM norgestrel to stimulate the androgen receptor.ATG_hTRb_XSP2 is one of 29 assay components measured or calculated from the ATG_XSP2_multi-species_TRANS assay. It is designed to make measurements of mRNA induction, a form of inducible reporter, as detected with fluorescence intensity signals by Reverse transcription polymerase chain reaction (RT-PCR) and Capillary electrophoresis technology.The assay endpoint ATG_hTRb_XSP2 was analyzed in the positive analysis fitting direction relative to DMSO as the negative control and baseline of activity. Using a type of inducible reporter, measures of mRNA for gain-of-signal activity can be used to understand the reporter gene at the transcription factor-level as they relate to the gene TR. Furthermore, this assay endpoint can be referred to as a primary readout, because this assay has produced multiple assay endpoints where this one serves a reporter gene function. To generalize the intended target to other relatable targets, this assay endpoint is annotated to the nuclear receptor intended target family, where the subfamily is non-steroidal.
# Human liver HepG2 cells are transiently transfected with multiple reporter transcription units (MRTUs) in 6-well plates using FuGene 6 reagent (Roche; 3 ml FuGene/1 mg DNA). The MRTU constructs are regulated by a cis-regulating element (promoter). […] A major difference between the CIS and TRANS system is that in CIS activities of endogenous TFs are measured, whereas the TRANS assay evaluates changes in activities of exogenous, chimeric NR-Gal4 proteins. […] At the end of 24 hour incubation, total RNA was isolated using TriZol reagent (Invitrogen). The isolated RNA is then reverse-transcribed using oligo(dT) primer and Mo-MLV reverse transcriptase (Invitrogen) with DNAse I (Ambion) treatment for 30 min. The one-tenth of the produced cDNA was amplified by PCR using Taq DNA polymerase (Invitrogen) and two reporter sequence-specific primers. The PCR products were fluorescently labeled by primer extension with 6-arboxyfluorescein (6-FAM) 5'-labeled reporter sequence-specific primer (2 min at 95 C, 20 s at 68 C and 10 min at 72 C) and these products were digested with 5U of HpaI (New England Biolabs) for 2h at 37 C. The fragments were purified using Qiaquick PCR columns (Qiagen), analyzed on an ABI 3130xL genetic analyzer (Applied Biosystems) with peak positions identified by using a set of X-rhodamine (ROX)-labeled MapMarker1000 molecular weight standards (BioVentures). The raw capillary electrophoresis data was processed using Attagraph software (Attagene).
Compound,outcome,AC50
C[C@]12CCC(=O)C=C1CC[C@@H]1[C@@H]2CC[C@@]2(C)[C@H]1CC[C@]2(C)O,inactive,
Clc1ccc(C(c2ccccc2Cl)C(Cl)(Cl)Cl)cc1 (configuration not stated),inactive,
CCC(=O)O[C@H]1CC[C@H]2[C@@H]3CCC4=CC(=O)CC[C@]4(C)[C@H]3CC[C@]12C,inactive,157 nM (active)
ClC(Cl)=C(c1ccc(Cl)cc1)c1ccc(Cl)cc1,inactive,
Cc1cc(-c2ccc(N)c(C)c2)ccc1N,inactive,
CC(C)(O)C(=O)Nc1ccc([N+](=O)[O-])c(C(F)(F)F)c1,inactive,
c1cc2ccc3cccc4ccc(c1)c2c34,inactive,
CC(c1ccc(O)cc1)(c1ccc(O)cc1)c1ccc(O)cc1,inactive,
C[C@]12CCC(=O)C=C1CC[C@@H]1[C@@H]2CC[C@]2(C)C(=O)CC[C@@H]12,inactive,
CCOC(=O)C(O)(c1ccc(Cl)cc1)c1ccc(Cl)cc1,inactive,
CC(C)(c1ccccc1)c1ccc(O)cc1,inactive,
